Compound activity as filed in PubChem.
ATXN2 expr inh = Primary qHTS for Inhibitors of ATXN expression; Potency, µM (top dose mostly 57 µM), most hits filed as inhibitors; 360,000 tested, 0.72% active; HEK-293 ATXN2-luciferase reporter, luminescence, 24 h; further: nearly all actives have a fitted effect of over 55% in size
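qHTS (up to 57 uM final) was run with 24 h compound exposure of reporter cells at 37 °C. Each well was multiplexed: SteadyGlo luminescence measured ATXN2-luciferase expression after a fluorogenic Gly-Phe-AFC viability readout (25 uM final).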
a7 integrin act = qHTS for Activators of Integrin-Mediated Alleviation for Muscular Dystrophy. Potency, µM (series often up to 38.3 µM), hits mostly activators. alpha7betagal myoblasts, beta-gal FDG fluorescence, 48 h. 350,000 tested, 0.064% active; further: nearly all actives have a fitted effect of over 60% in size
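alpha7betagal+/- myoblasts (passage 13, 250/well) treated 48 h at 37C with compounds at 1:260 dilution of DMSO stock. Lysed, then beta-galactosidase activity read as FDG fluorescence (ex 480/em 540) after 30 min, with pre-read for autofluorescence.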
S2 tox = Viability Counterscreen for Primary qHTS for Inhibitors of ATXN expression; S2 cells (HEK-293 line with an ATXN2-luciferase reporter) viability, CellTiter-Fluor protease fluorescence, 24 h; Potency, µM (titrated, usually from 56.7 µM), hits mostly cytotoxic; 400,000 tested, 0.49% active; further: nearly all actives have a fitted effect of over 40% in size
D3 ag = qHTS of D3 Dopamine Receptor Agonist: qHTS | D(3) dopamine receptor (Homo sapiens), P35462 | D3R DiscoveRx beta-arrestin cells, luminescence, 90 min | max activation, % | 410,000 tested, 0.58% active | AID 652048, 2013; in the data active means max activation above about 30%
Target sequence (P35462 whole entry, looked up): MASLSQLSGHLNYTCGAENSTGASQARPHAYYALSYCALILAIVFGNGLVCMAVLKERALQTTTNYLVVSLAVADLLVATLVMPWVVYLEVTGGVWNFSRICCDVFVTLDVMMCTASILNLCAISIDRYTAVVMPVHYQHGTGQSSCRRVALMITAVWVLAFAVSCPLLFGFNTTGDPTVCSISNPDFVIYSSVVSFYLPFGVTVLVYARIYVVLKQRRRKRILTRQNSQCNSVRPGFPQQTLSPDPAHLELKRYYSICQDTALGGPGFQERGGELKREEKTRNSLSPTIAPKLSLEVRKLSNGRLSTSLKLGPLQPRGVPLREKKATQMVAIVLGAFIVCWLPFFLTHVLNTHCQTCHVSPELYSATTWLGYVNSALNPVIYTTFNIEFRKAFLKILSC
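Agonist-mode cell screen: cells plated at 1500/well and incubated overnight at 37 °C, then exposed to library compounds for 90 min at 37 °C. Detection reagent was added for 30–60 min at room temperature, and luminescence was read.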
IL-1B inflam inh = qHTS for Inhibitors of Inflammasome Signaling: IL-1-beta AlphaLISA Primary Screen. THP-1 LPS/ATP IL-1B secretion, AlphaLISA, 16 h; active compounds read low. activity change, % at 57.5 µM. 360,000 tested, 4.7% active; in the data active means activity change below about -50%; inconclusive means mostly about -30% to -49%
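THP-1 cells pretreated 1 hr with compounds (up to 57.5 uM final), then stimulated with LPS (250 ng/mL final) plus ATP (1.25 mM final); secreted IL-1B measured by AlphaLISA after 16 hr, decreased signal indicating inhibition.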
DRD3 antagonist = qHTS of D3 Dopamine Receptor Antagonist: qHTS; 360,000 tested, 2.5% active; D(3) dopamine receptor (Homo sapiens), P35462; AID 652054, 2013; max response, negative = inhibition, %; D3R cells, DiscoveRx beta-arrestin luminescence, antagonist mode; active compounds read low; in the data active means max response below about -50%; inconclusive means no clear call, values can overlap the other calls
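Cells expressing the human receptor were seeded at 1500 cells/well, incubated overnight at 37 degrees C in 5% CO2, then exposed to library compounds with dopamine controls for 90 minutes at 37 degrees C before luminescent detection.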
Hits are given with their value; 0 = inactive; ? = inconclusive; - = no result shown; [ ] = dose if it differs, or a comment. Sampled rows, rich in hits. Any-hit rate of the full collection: about 7%. Unless noted, the call rests on the fitted dose curve; in most records, active means well fitted curve in the direction sought with a large enough effect; inconclusive means small, poorly fitted or top-dose-only effect, or another doubt; inactive means no such curve, though single readings can be large; an effect the other way counts as inactive or inconclusive.

SMILES	ATXN2 expr inh	a7 integrin act	S2 tox	D3 ag	IL-1B inflam inh	DRD3 antagonist
CCCC(=O)N1CCN(c2ccc(NC(=O)c3cc4ccccc4o3)cc2Cl)CC1	14µM	0	18µM	35	-111	0
Cc1ccc(C(=O)COC(=O)c2cc(Cl)ccc2O)cc1[N+](=O)[O-]	0	0	0	0	0	0
C#CCOCCOCCOCCNc1nc(N2CCN(C(=O)[C@H]([C@@H](C)CC)n3cc([C@@H](N)Cc4ccc(O)cc4)nn3)CC2)nc(N2CCN(C(=O)[C@H](Cc3ccc(O)cc3)n3cc([C@@H](N)C(C)CC)nn3)CC2)n1 (some centres undefined)	0	0	0	0	0	0
C=CC(=O)Nc1cccc(N(C)c2ccnc(Nc3ccc(N4CCN(C)CC4)cc3)n2)c1	?	0	16µM	0	-100	0
Cc1ccc(NC(=O)C2CCN(S(=O)(=O)c3ccc4c(c3)CC(C)N4C(=O)C3CCC3)CC2)nc1 (centres undefined)	?	0	0	0	-81	0
COc1ccc(N2CCN(c3nc(Cl)nc(Nc4ccc(F)cc4)n3)CC2)cc1	0	0	0	0	-79	0
COc1cc(OC)cc(-c2c(-c3cccs3)c3cc(-c4ccc5cc[nH]c5c4)ccc3n2C)c1	0	0	0	0	0	0
C/C(=N\Nc1cc(N2CCCCC2)nc(C)n1)c1ccc(Br)cc1	?	0	0	67.3	-50.6	0
CN1CCCN(Cc2ccccc2Br)CC1	0	0	0	0	0	-51
O=C(NCc1ccccc1)c1cc[n+](Cc2ccccc2)cc1	0	0	0	0	0	0
COc1ccc(C)cc1NC(=O)Nc1ccc(C(=O)N2CCCC2)cc1	0	0	0	0	?	0
CC(Oc1ccc(Br)cc1)C(=O)Nc1ccc(S(=O)(=O)N(C)C2CCN(C)CC2)cc1 (centres undefined)	0	0	0	0	-98	0
CC(C)CCN(C(=O)c1csnn1)C(C(=O)NC1CCCC1)c1ccc(F)cc1 (centres undefined)	0	0	0	0	-63	0
COCCNc1nc(NCc2ccc(C)cc2C)c2sccc2n1	?	-	?	0	0	0
CC(=O)N1CCN(CC(=O)Nc2ccccc2Sc2ccc(Cl)cc2)CC1	0	0	0	0	0	0
CN(C#N)c1nccc(-c2cccs2)n1	-	11.2µM	0	0	0	0
COCCCNC(=O)C[C@@H]1C[C@@]2(C(=O)OC)CC(C)(C)CC=C2N(CCc2ccc(OC)c(OC)c2)C1=O	-	-	-	0	0	-70
Cc1ccc(-c2n[nH]c(=O)c3ccccc23)cc1S(=O)(=O)Nc1ccc(F)cc1	0	0	0	0	0	0
COc1ccccc1CNC(=O)COc1ccc2c(c1)CCC2	-	?	0	0	0	0
CC1(CCC(=O)N2CCCC(N3CCN(c4ccc(F)cc4)CC3)C2)CC1 (centres undefined)	0	0	0	0	0	0
O=C(COC(=O)C1CC1)Nc1nc(-c2ccc(F)c(F)c2)cs1	0	0	0	0	0	0
O=c1c2ccccc2nc2n1CCCCC2	0	0	0	0	0	0
COc1cccc(C(=O)/C=C/c2ccc(N3CCCCC3)c([N+](=O)[O-])c2)c1	0	0	0	0	-95.8	?
Cc1ccc(-c2onc(C)c2C)cc1S(=O)(=O)NC1CCCCC1	-	-	-	0	-	-
CC(/C=C1\SC(=S)N(NC(=O)c2ccc(O)cc2)C1=O)=C\c1ccccc1	0	0	0	0	-76	0
SMILES	ATXN2 expr inh	a7 integrin act	S2 tox	D3 ag	IL-1B inflam inh	DRD3 antagonist
Cc1ccc(S(=O)(=O)N2[C@H](CC(=O)c3ccc(F)cc3)OC[C@@H]2C(C)C)cc1	-	-	-	0	0	0
O=C1c2ccc(Cl)cc2S(=O)(=O)c2cccc(C(=O)N3CCN(c4ccc(Cl)cn4)CC3)c21	0	0	?	0	-93	?
CCC(C(=O)Nc1cccc(C#N)c1)n1nc(-c2ccccc2)ccc1=O (centres undefined)	0	-	0	0	-	-
CCOC(=O)[C@]12CCCC=C1N(CCC1=CCCCC1)C(=O)[C@H](CC(=O)NCCc1ccccc1OC)C2	-	-	-	0	0	0
CC[C@]12c3[nH]c4ccccc4c3CCN1C(=O)C(CC(=O)NCCc1ccccn1)C[C@@H]2C(=O)N1CCN(C(=O)c2ccco2)CC1 (some centres undefined)	0	0	0	0	0	0
Cc1cccc(NC(=O)c2sc3nc(C)nc(N4CCOCC4)c3c2C)c1	-	0	0	0	?	0
NC1(C#Cc2ccc3oc(=O)c(-n4cc(C5(O)CCCCC5)nn4)cc3c2)CCCCC1	0	0	0	0	0	0
CCc1c(C2(O)CCCCC2)[nH]c2ncccc12	0	10µM	0	0	0	0
O=[N+]([O-])c1ccc(OC/C=C2\Oc3ccc([N+](=O)[O-])cc3C2N2CCOCC2)cc1 (centres undefined)	0	0	0	0	-58.9	0
CS(=O)(=O)c1ccc(C(=O)OCC(=O)Nc2cccnc2Cl)cc1[N+](=O)[O-]	0	0	0	0	-96	-68
NC(=O)CSc1nnc(-c2ccc(S(=O)(=O)N3CCOCC3)cc2)n1CC1CCCO1 (centres undefined)	0	0[7.66 µM]	0	0	0	0
O=C1NC[C@@H](CCCCN2C[C@H](Cc3ccc(O)cc3)N(CC3CCCCC3)C(=O)C2=O)N(Cc2ccccc2)C1=O	0	-	0	0	0	-75.0
O=C(COC(=O)c1c2c(nc3ccccc13)/C(=C\c1ccco1)CC2)NC1CCCC1	0	0	-	0	0	0
CCCCn1c(N)c(N(CCOC)C(=O)C(C)Oc2ccc(Cl)cc2)c(=O)[nH]c1=O (centres undefined)	0	0	0	0	0	0
CC(C)OC(=O)c1cc(C(=O)c2cc(Br)ccc2O)coc1=N	0	0	0	0	0	0
COc1cc(-c2cc(-c3nnco3)c3ccccc3n2)cc(OC)c1OC	0	0	0	0	?	0
C#CCOCCOCCOCCNc1nc(N2CCN(C(=O)CCCCCCCCCCNC(=O)[C@H]([C@@H](C)CC)n3cc(CCCCN=C(N)N)nn3)CC2)nc(N2CCN(C(=O)CCCCCCCCCCNC(=O)[C@H](CCCCN)n3cc(C)nn3)CC2)n1	25µM	0	20µM	0	-112	?
Cc1ccc(C(C(=O)Nc2ccc3c(c2)OCO3)N(C)C(=O)Cc2c[nH]c3ccccc23)cc1 (centres undefined)	0	0	?	0	-51.8	0
CC(CC(=O)Nc1cccc(Cl)c1)c1ccccc1 (centres undefined)	0	0	0	0	-72	0
O=C(N(c1ccccc1)c1ccccc1)N(c1ccccc1)c1ccccc1	-	0	?	0	0	0
O=C(OCC(=O)N1CCCc2ccccc21)c1cnc(Cl)c(Cl)c1	0	0	0	0	-85	0
CCc1cc(C(=O)N2CCOCC2)c(NC2=NS(=O)(=O)c3ccccc32)s1	0	0	0	0	0	-68.9
COc1ccc2[nH]c3c(N4CCC(O)(c5cccc(C(F)(F)F)c5)CC4)ncnc3c2c1	28µM	0	?	0	0	0
